The test system of one test is C33A. Kind of test: Primary qHTS to identify gynecologic anti-cancer compounds using libraries of approved drugs and bioactive compounds (AID 1345084). Note: nearly all actives have a fitted effect of over 55% in size. To be noted: Gynecologic cancer cell panel viability, ATPlite luminescence, 48 h; series mostly up to 57.5 µM. The essentials:
(§1)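 Measured: luminescence after ATPlite addition (15 min, RT). Exposure: 48 h, 37 C, 5% CO2.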
(Quantitative high-throughput screening tests each substance at several concentrations.)

The test system of the next test is CAOV3. The description is as above. To be noted: Gynecologic cancer cell panel viability, ATPlite luminescence, 48 h; series mostly up to 57.5 µM. In outline: as §1
The next test relates to CASKI. The test is described as above. To be noted: Gynecologic cancer cell panel viability, ATPlite luminescence, 48 h; series mostly up to 57.5 µM. The essentials: as §1
The test system of a further test is Es-2. The test is described as above. The note with it: Gynecologic cancer cell panel viability, ATPlite luminescence, 48 h; series mostly up to 57.5 µM. In outline: as §1
On the technique in general: Cellular ATP, detected with luciferase, serves as a proxy for viable cell number.

The subject of a further test is HeLa. The test is described as above. The note with it: Gynecologic cancer cell panel viability, ATPlite luminescence, 48 h; series mostly up to 57.5 µM. The essentials: as §1
Another test relates to Hek293T. Described as above. To be noted: Gynecologic cancer cell panel viability, ATPlite luminescence, 48 h, control line for the selectivity index; series mostly up to 57.5 µM. In outline:
as §1

The test system of a further test is JEG-3. The description is as above. To be noted: Gynecologic cancer cell panel viability, ATPlite luminescence, 48 h; series mostly up to 57.5 µM. The essentials: as §1
The test system of the next test is OV90. Described as above. The note with it: Gynecologic cancer cell panel viability, ATPlite luminescence, 48 h; series mostly up to 57.5 µM. The essentials:
as §1

The next test relates to SKOV3. Described as above. The note with it: Gynecologic cancer cell panel viability, ATPlite luminescence, 48 h; series mostly up to 57.5 µM. The essentials: as §1
Another test has as its system Tov-21-G. Described as above. The note with it: Gynecologic cancer cell panel viability, ATPlite luminescence, 48 h; series mostly up to 57.5 µM. In outline: as §1
Another test deals with Tov112D. The description is as above. The note with it: Gynecologic cancer cell panel viability, ATPlite luminescence, 48 h; series mostly up to 57.5 µM. The essentials:
as §1

A short description of test [1]: qHTS assay to identify inhibitors of the type 1 interferon - major histocompatibility complex class I in skeletal muscle: Counter screen cell viability and HiBit confirmation (AID 1347412). For all read-outs here: nearly all actives have a fitted effect of over 60% in size. The note with it: iHSKM muscle cells + IFN-b, HiBiT or CellTiter-Glo, 24 h; for activity change, negative = inhibition: at 45.9 µM (top of the series). In outline: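 Human myoblast knock-in line, 4.0 ng/ml IFN-beta stimulation, 24 h compound treatment. Endpoints: HiBiT lytic luminescence (HLA-B level) and CellTiter Glo (ATP). Dosing 12 concentrations, 3-fold steps, 46 uM highest final.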

The test system of a further test is PA-1. Description: Primary qHTS to identify gynecologic anti-cancer compounds using libraries of approved drugs and bioactive compounds (AID 1345084). Note: nearly all actives have a fitted effect of over 55% in size. To be noted: Gynecologic cancer cell panel viability, ATPlite luminescence, 48 h; series mostly up to 57.5 µM. In outline:
as §1

Results filed as inconclusive are left out. A number with no mark means an inactive call. Active and inactive are the calls of the source. Calls come from the whole dose curve; as a rule, active = well fitted curve in the direction sought with a large enough effect; inconclusive = small, poorly fitted or top-dose-only effect, or another doubt; inactive = no such curve, though single readings can be large; an effect the other way counts as inactive or inconclusive.
% is set by controls: 0 for no effect and ±100 for the full control effect; potency is the fitted concentration of half-maximal effect.

Take `O=C(NCc1ccc(F)cc1)C(=O)c1c[nH]c2ccccc12`: the Potency result with C33A, in the test with CAOV3, with CASKI, in the test on Es-2, in the test on HeLa and in the test with Hek293T was “inactive” each time. Moreover, the Potency result in the test with JEG-3, with OV90, in the test on SKOV3, with Tov-21-G and with Tov112D was “inactive” throughout.
With `OCC1OC(Oc2cc(O)cc(/C=C/c3ccc(O)cc3)c2)C(O)C(O)C1O` (stereo not given), the Potency entry in the test on C33A, in the test with CAOV3, with CASKI, in the test on Es-2, with HeLa and with Hek293T was “inactive” each time. In addition, the Potency entry in the test on JEG-3, in the test with OV90, in the test with SKOV3 and with Tov112D was “inactive” in each case.
As for `CN(CCc1ccc(Nc2ncc(-c3cccnc3)s2)cc1)Cc1ccccc1`, the Potency entry with C33A, in the test with CAOV3, in the test on CASKI, in the test on Es-2, in the test on HeLa and in the test on Hek293T was “inactive” each time. For the same compound, the Potency entry in the test on JEG-3, in the test with OV90, with Tov-21-G and with Tov112D was “inactive” in each case.
As for `CCOc1cc(C(=O)N2CCC(N3CCN(C)CC3)CC2)ccc1Nc1ncc2c(n1)N(C1CCCC1)c1ccccc1C(=O)N2C`, the Potency result with C33A, in the test with CASKI, in the test with Es-2, with HeLa, with Hek293T and with OV90 was “inactive” each time. In the test with Tov112D, the Potency entry was “inactive”. The figures for the Potency (in the test with CAOV3; in the test with SKOV3; in test [1] (HiBiT)) were 31.6 µM (active), 35.5 µM (active) and 12.5 µM (active), respectively. Also, in test [1] (Viability), the activity change, negative = inhibition was -25.1%.
As to `CC(C)c1cc2c(c(O)c1O)[C@@]13CCCC(C)(C)[C@@H]1[C@H](OC3=O)C2=O`, the Potency result in the test with C33A, in the test on CAOV3, in the test with CASKI, with Es-2, in the test with HeLa and in the test on Hek293T was “inactive” throughout. Moreover, the Potency entry in the test on JEG-3, with OV90, in the test with SKOV3, with Tov-21-G and in the test with Tov112D was “inactive” in each case.
Consider `CCN(CC)Cc1ccc(C(=O)N(CCc2ccccc2OC)[C@@H]2CCNC2)cc1`, for which the Potency entry with C33A, with CAOV3, in the test with CASKI, in the test with Es-2, in the test with HeLa and in the test on Hek293T was “inactive” throughout. Besides, the Potency result in the test with JEG-3, in the test on PA-1, in the test with SKOV3, in the test on Tov-21-G and in the test on Tov112D was “inactive” in each case.
For the compound `Cc1ccc(S(=O)(=O)n2ccc(-c3c(-c4ccc(Cl)cc4)noc3C)n2)cc1`, the Potency in the test on C33A is 8.91 µM (active). In addition, the Potency entry in the test on CAOV3, in the test with CASKI, in the test with Es-2, in the test on HeLa, with Hek293T and with OV90 was “inactive” each time. Moreover, the Potency result with PA-1 is “inactive”.
Consider `C=C[C@@]12COC(=O)C(=C)C1[C@@H](O)[C@H](C(=C)C(=O)OC)[C@@H](OC(=O)C(=C)CO)C2` (stereo not given in full), for which the Potency result in the test on C33A, with CAOV3, in the test with CASKI, in the test on Es-2, with HeLa and with Hek293T was “inactive” in each case. The Potency entry in the test with JEG-3, in the test on OV90, in the test with Tov-21-G and in the test with Tov112D was “inactive” throughout.
In the case of `CC1CC2OC3(OC2C(C)(C)O)C1C1(C)CCC24CC25CCC(O[C@@H]2OC[C@@H](O)[C@H](O)[C@H]2O)C(C)(C)C5CC=C4C1(C)C3O` (stereo not given in full), the Potency result with C33A, in the test with CAOV3, in the test on CASKI, with Es-2, in the test on HeLa and in the test with Hek293T was “inactive” in each case. In addition, the Potency entry in the test with OV90, with PA-1, with SKOV3, with Tov-21-G and in the test on Tov112D was “inactive” throughout.
`Nc1ccccc1N`: the Potency with C33A is 10 µM (active); in the test with CAOV3, 5.62 µM (active); in the test with CASKI, 7.94 µM (active); with Es-2, 11.2 µM (active); in the test with HeLa, 12.6 µM (active); with Hek293T, 7.94 µM (active). The Potency with OV90 was 10 µM (active); in the test with PA-1, 14.1 µM (active); in the test with SKOV3 it was 12.6 µM (active); with Tov-21-G it was 12.6 µM (active).
With `Cc1[nH]nc(C(F)(F)F)c1Cc1sc2c(c1C(=O)N1C[C@](C)(O)CO1)c(=O)n(C)c(=O)n2C(C)C`, the Potency result in the test with C33A, in the test with CAOV3, in the test with CASKI, in the test with Es-2, in the test with HeLa and with Hek293T was “inactive” each time. Moreover, the Potency result in the test on JEG-3, with OV90, with Tov-21-G and with Tov112D was “inactive” throughout.
For `O=C(C(c1ccccc1)c1ccccc1)N1CCN(CC(O)COc2cccc3ncccc23)CC1` (stereo not given), the Potency entry in the test on C33A, with CAOV3, with CASKI, with Es-2, with HeLa and in the test with Hek293T was “inactive” throughout. For the same compound, the Potency result in the test on JEG-3, in the test on PA-1, with SKOV3, in the test on Tov-21-G and with Tov112D was “inactive” in each case.
For `CC(C)=CCCC1(C)C=Cc2c(c(C)cc3c2[nH]c2ccccc23)O1` (stereo not given), the Potency result with C33A, in the test on CAOV3, in the test with CASKI, in the test on Es-2, with HeLa and in the test on Hek293T was “inactive” each time. Besides, the Potency entry in the test with JEG-3, in the test on Tov-21-G and in the test with Tov112D was “inactive” each time. Besides, in the test with SKOV3, the Potency is 8.91 µM (active).
Consider `CN[C@H](CC(C)C)C(=O)N[C@H]1C(=O)N[C@@H](CC(N)=O)C(=O)N[C@H]2C(=O)N[C@H]3C(=O)N[C@H](C(=O)N[C@H](C(=O)O)c4cc(O)cc(O)c4-c4cc3ccc4O)[C@H](O[C@H]3C[C@](C)(N)[C@@H](O)[C@H](C)O3)c3ccc(c(Cl)c3)Oc3cc2cc(c3O[C@@H]2O[C@H](CO)[C@@H](O)[C@H](O)[C@H]2O[C@H]2C[C@](C)(NCc3ccc(-c4ccc(Cl)cc4)cc3)[C@@H](O)[C@H](C)O2)Oc2ccc(cc2Cl)[C@H]1O`, for which the Potency result in the test on C33A, with CAOV3, in the test on CASKI, with Es-2, in the test on HeLa and with Hek293T was “inactive” each time. For the same compound, the Potency entry with JEG-3, with PA-1, in the test with SKOV3, with Tov-21-G and with Tov112D was “inactive” each time.
In the case of `C[C@H]1Oc2cc(cnc2N)-c2c(nn(C)c2C#N)CN(C)C(=O)c2ccc(F)cc21`, the Potency entry in the test on C33A, with CAOV3, in the test with CASKI, with Es-2, with HeLa and with Hek293T was “inactive” each time. Further, the Potency entry in the test on JEG-3 and in the test on Tov112D was “inactive” in each case. Further, the activity change, negative = inhibition was -24.3% in test [1] (HiBiT) and -27.7% in test [1] (Viability).
Take `CCCCc1ccc(C(=O)Nc2cc(-c3ccc(Cl)cc3)nn2-c2ccc(Cl)cc2)cc1`: the Potency result in the test with C33A, in the test on CAOV3, in the test with CASKI, with Es-2, in the test on HeLa and in the test on Hek293T was “inactive” throughout. In addition, the Potency result in the test with JEG-3, with OV90, with Tov-21-G and in the test on Tov112D was “inactive” in each case.

The record behind these values is PubChem BioAssay (NCATS).
